What was measured:
Test in all cases: DAPPL (digital affinity profiling via proximity ligation, sequencing); 10 mM Tris-HCl pH 7.5, 50 mM NaCl, 1 mM DTT, 4% glycerol, room temperature, 30 min; GST-TFs on glutathione beads, 16-mer random dsDNA library, 0.1% formaldehyde crosslink after washing; high values mean tight binding
Conditions in all cases: protein: recombinant; tags: N-terminal GST; dsDNA, one strand shown
FLI1 = target: T1, FLI1 (Homo sapiens, UniProt Q01543 1-452)
T1 sequence: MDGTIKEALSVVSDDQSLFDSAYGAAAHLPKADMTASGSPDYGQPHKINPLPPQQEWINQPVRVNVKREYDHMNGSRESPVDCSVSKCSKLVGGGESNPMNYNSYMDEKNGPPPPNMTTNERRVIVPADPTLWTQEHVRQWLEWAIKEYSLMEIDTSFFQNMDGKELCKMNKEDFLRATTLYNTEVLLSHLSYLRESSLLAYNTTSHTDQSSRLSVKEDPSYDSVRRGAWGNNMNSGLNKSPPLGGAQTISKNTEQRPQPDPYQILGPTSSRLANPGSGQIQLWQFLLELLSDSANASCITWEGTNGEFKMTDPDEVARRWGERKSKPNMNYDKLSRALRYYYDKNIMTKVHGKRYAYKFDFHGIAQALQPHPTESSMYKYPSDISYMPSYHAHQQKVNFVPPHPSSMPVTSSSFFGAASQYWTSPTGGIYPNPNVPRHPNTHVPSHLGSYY
In short: (§1)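 GST fusions of human transcription factors were expressed in yeast and captured with glutathione beads. Once given DNA barcodes and pooled alongside a tag-only sample, they were incubated for 30 min at room temperature with 200 nmole of a random double-stranded 16-mer DNA library in Tris/NaCl/DTT/glycerol buffer, then washed, crosslinked (0.1% formaldehyde), proximity-ligated, PCR-amplified and sequenced on an Illumina NextSeq500. The binding signal of each hexamer is its read frequency for a factor divided by its frequency for the tag-only sample.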

ELK1 = target: T2, ELK1 (Homo sapiens, UniProt P19419 1-428)
T2 sequence: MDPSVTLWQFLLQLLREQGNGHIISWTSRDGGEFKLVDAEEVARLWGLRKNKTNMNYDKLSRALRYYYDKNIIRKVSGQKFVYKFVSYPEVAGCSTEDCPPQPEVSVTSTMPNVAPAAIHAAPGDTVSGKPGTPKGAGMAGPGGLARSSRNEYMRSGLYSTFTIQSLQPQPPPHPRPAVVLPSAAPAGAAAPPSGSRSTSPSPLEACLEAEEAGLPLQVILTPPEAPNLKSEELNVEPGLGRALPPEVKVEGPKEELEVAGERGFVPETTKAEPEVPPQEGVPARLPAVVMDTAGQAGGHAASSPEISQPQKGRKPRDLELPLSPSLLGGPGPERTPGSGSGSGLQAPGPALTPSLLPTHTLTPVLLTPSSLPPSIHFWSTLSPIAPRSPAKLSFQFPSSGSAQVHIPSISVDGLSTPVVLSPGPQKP
In short: as §1

GABPA = target: T3, GABPA (Homo sapiens, UniProt Q06546 1-454)
T3 sequence: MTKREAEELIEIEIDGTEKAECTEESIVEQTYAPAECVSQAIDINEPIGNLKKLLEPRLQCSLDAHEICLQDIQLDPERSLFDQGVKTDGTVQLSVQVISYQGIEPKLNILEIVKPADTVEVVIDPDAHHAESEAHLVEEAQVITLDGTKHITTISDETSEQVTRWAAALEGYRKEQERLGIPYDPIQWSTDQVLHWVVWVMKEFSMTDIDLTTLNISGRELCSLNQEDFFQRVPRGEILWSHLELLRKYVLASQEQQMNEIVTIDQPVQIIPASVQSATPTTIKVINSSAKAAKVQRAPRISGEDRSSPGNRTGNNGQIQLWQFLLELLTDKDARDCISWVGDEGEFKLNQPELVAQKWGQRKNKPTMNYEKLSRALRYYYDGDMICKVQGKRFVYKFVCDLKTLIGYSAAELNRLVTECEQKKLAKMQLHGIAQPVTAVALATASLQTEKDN
In short: as §1

ERG = target: T4, ERG (Homo sapiens, UniProt P11308 1-479)
T4 sequence: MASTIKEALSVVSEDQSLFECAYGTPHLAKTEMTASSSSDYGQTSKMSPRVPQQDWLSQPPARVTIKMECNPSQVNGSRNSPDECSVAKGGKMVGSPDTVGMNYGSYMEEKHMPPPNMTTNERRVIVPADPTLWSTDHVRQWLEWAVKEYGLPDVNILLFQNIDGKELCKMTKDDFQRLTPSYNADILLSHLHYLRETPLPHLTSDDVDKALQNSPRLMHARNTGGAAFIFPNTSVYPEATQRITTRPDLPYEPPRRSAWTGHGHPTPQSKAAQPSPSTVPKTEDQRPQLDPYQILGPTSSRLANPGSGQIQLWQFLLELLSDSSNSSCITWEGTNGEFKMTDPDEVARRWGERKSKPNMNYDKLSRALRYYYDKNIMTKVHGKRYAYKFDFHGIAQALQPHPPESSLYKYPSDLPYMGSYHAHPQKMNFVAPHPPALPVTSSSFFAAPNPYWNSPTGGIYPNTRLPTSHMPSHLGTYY
In short: as §1

ELF1 = ELF1 (Homo sapiens, UniProt P32519 1-619)
Chain of ELF1 (P32519 whole entry): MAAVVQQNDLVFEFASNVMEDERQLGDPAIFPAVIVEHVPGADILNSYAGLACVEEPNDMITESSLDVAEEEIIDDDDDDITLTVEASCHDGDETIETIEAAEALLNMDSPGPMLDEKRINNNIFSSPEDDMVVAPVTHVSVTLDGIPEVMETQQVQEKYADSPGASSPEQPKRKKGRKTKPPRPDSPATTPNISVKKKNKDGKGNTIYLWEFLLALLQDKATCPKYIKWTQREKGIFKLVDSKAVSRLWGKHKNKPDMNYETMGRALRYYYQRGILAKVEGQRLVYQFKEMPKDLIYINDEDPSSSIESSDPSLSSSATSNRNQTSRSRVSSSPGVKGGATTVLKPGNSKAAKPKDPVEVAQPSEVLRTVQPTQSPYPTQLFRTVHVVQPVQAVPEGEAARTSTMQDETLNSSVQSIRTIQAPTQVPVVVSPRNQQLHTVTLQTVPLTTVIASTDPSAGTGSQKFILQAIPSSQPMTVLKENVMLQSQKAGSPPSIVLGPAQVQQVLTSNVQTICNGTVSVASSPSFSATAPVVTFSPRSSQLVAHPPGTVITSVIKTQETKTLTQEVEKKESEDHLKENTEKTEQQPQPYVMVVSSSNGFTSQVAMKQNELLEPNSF
In short: as §1

EHF = target: T5, EHF (Homo sapiens, UniProt Q9NZC4 1-300)
T5 sequence: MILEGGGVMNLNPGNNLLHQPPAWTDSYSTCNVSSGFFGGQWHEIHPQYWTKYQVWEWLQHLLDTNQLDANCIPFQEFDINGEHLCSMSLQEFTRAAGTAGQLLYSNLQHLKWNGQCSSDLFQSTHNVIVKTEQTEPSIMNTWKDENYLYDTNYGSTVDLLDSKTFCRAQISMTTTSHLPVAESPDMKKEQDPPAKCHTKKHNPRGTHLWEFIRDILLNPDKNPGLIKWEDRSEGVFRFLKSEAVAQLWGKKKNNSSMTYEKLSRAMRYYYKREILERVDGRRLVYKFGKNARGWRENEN
In short: as §1

SPI1 = SPI1 (Homo sapiens, UniProt P17947 1-270)
In short: as §1

SPIB = SPIB (Homo sapiens, UniProt Q01892 1-262)
Chain of SPIB (Q01892 whole entry): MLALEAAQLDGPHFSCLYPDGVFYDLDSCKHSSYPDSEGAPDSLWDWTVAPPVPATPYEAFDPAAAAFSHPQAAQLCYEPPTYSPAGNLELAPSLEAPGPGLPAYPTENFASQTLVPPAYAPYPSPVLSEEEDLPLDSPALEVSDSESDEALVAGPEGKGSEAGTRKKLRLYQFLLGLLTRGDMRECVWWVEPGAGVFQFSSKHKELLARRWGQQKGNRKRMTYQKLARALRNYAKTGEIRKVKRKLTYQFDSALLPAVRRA
In short: as §1

ELK3 = target: T6, ELK3 (Homo sapiens, UniProt P41970 1-407)
T6 sequence: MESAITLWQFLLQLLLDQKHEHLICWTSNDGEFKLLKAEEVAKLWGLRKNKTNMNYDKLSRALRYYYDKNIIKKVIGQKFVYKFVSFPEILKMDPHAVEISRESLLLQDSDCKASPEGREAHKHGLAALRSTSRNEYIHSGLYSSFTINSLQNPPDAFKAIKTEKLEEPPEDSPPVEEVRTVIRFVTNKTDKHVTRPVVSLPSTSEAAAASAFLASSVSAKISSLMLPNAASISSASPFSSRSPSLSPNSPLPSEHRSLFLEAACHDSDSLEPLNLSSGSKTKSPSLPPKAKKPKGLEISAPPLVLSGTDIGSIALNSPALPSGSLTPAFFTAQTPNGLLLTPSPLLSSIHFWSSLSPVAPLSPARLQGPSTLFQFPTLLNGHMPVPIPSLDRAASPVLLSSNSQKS
In short: as §1

TCCTCT was tested. Which binding signal (FLI1) did it give?
The binding signal was 1.58 fold enrichment (6-mer frequency, TF over GST control).

What about the binding signal (ELK1) of the same sequence?
The binding signal was 1.57 fold enrichment (6-mer frequency, TF over GST control).

What about the binding signal (GABPA) of the same sequence?
The binding signal was 1.57 fold enrichment (6-mer frequency, TF over GST control).

What about the binding signal (ERG) of the same sequence?
Its binding signal is 1.7 fold enrichment (6-mer frequency, TF over GST control).

And the binding signal (ELF1)?
The binding signal was 1.64 fold enrichment (6-mer frequency, TF over GST control).

And the binding signal (EHF)?
The binding signal was 1.7 fold enrichment (6-mer frequency, TF over GST control).

What about the binding signal (SPI1) of the same sequence?
The binding signal was 2.95 fold enrichment (6-mer frequency, TF over GST control).

What about the binding signal (SPIB) of the same sequence?
The binding signal was 1.72 fold enrichment (6-mer frequency, TF over GST control).

And the binding signal (ELK3)?
Its binding signal is 1.6 fold enrichment (6-mer frequency, TF over GST control).
